Test results published in PubChem BioAssay (Tox21).
Inconclusive results are not listed. Activity calls are given as the source filed them. Unless noted, the call rests on the fitted dose curve; in most records, active means well fitted curve in the direction sought with a large enough effect in the repeat runs; inconclusive means weak or mixed curves; inactive means no such curve, though single readings can be large; an effect the other way counts as inactive or inconclusive.

Key:
[1] = qHTS assay to identify small molecule agonists of H2AX (AID 1224845; active means well fitted activation curve with a large enough effect in the signal ratio in the repeat runs, not every such curve was filed as active; the % refers to the signal ratio)
Summary of the method: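 Phospho-H2AX Ser139 measured by HTRF (ex 320 nm; em 665 and 620 nm) after 24 hr antibody incubation. Compounds, 15 concentrations, 0.76% DMSO, were applied to CHO-K1 cells for 3hr at 37C before lysis.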

[2] = qHTS assay to identify small molecule agonists of the hypoxia (HIF-1) signaling pathway (AID 1224846; active means well fitted activation curve with a large enough effect in the signal ratio in the repeat runs, not every such curve was filed as active; the % refers to the signal ratio)
Summary of the method: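 HRE-bla ME-180 beta-lactamase reporter cells in medium with 0.5% dialyzed FBS, pre-incubated 5 h then exposed to compounds 17 h at 37C, 5% CO2; reporter induction read with CCF4-AM FRET substrate.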

[3] = qHTS assay to identify small molecule agonists of H2AX - cell viability counter screen (AID 1224847; calls by dose curve; further: top concentration of the series differs between compounds; nearly all actives have a fitted effect of over 30% in size)
Summary of the method: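 Read-out: CellTiter-Glo luminescence, 30 min RT. Cells: wild-type CHO-K1, 1000/well, 10% FBS, plated overnight at 37C. Treatment: 15 concentrations, 3 hr, 37C, 0.76% DMSO.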

[4] = qHTS RealTime-Glo MT Cell Viability Assay in HepG2 cells - 24 hour (AID 1224867); further: nearly all actives have a fitted effect of over 50% in size
Summary of the method: (§1)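 HepG2 cells were seeded at 600 cells/well together with NanoLuc luciferase and a cell-permeant prosubstrate, preincubated 5 h at 37 C/5% CO2, then pin-dosed with compounds in DMSO. Nonlytic luminescence from viable cells was read at each time point.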

[5] = qHTS RealTime-Glo MT Cell Viability Assay in HEK293 cells - 32 hour (AID 1224868); further: top concentration of the series differs between compounds; nearly all actives have a fitted effect of over 50% in size
Summary of the method: (§2)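 HEK293 cells were seeded at 600 cells/well together with NanoLuc luciferase and cell-permeant prosubstrate, preincubated 5 h at 37 C/5% CO2, then given compound in DMSO by pintool. Luminescence from viable-cell prosubstrate reduction was read repeatedly over 40 h.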

[6] = A CellTox Green Cytotoxicity Assay to monitor cytotoxicity in HEK293 cells - 0 hour (AID 1224869); further: nearly all actives have a fitted effect of over 50% in size
Summary of the method: (§3)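 HEK293 cells, 600/well, were preincubated 5 hours and then exposed to compounds at 37 C for up to 40 hours. A cell-impermeant cyanine dye staining dead-cell DNA was read by fluorescence at 0, 8, 16, 24, 32 and 40 h time points.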

[7] = qHTS RealTime-Glo MT Cell Viability Assay in HepG2 cells - 40 hour (AID 1224870); further: nearly all actives have a fitted effect of over 50% in size
Summary of the method: (§4)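 Real-time viability: cells seeded at 600 per well together with NanoLuc and cell-permeant prosubstrate, compounds added after 5 h incubation. Luminescence tracked at 0, 8, 16, 24, 32 and 40 h of exposure.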

[8] = A CellTox Green Cytotoxicity Assay to monitor cytotoxicity in HEK293 cells - 40 hour (AID 1224871); further: nearly all actives have a fitted effect of over 45% in size
Summary of the method: as §3

[9] = qHTS RealTime-Glo MT Cell Viability Assay in HEK293 cells - 16 hour (AID 1224872)
Summary of the method: as §2

[10] = qHTS RealTime-Glo MT Cell Viability Assay in HepG2 cells - 8 hour (AID 1224873); further: nearly all actives have a fitted effect of over 55% in size
Summary of the method: as §4

[11] = qHTS RealTime-Glo MT Cell Viability Assay in HEK293 cells - 40 hour (AID 1224874); details: RealTime-Glo luminescence; max response: active compounds read low; further: nearly all actives have a fitted effect of over 50% in size
Summary of the method: (§5)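 600 cells/well were plated with the nonlytic NanoLuc/prosubstrate reagent, pre-incubated 5 h, then given 23 nL of compound in DMSO. Incubation at 37 C for 40 h, with luminescence from viable-cell-reduced substrate read repeatedly from 0 h.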

[12] = A CellTox Green Cytotoxicity Assay to monitor cytotoxicity in HEK293 cells - 24 hour (AID 1224875); further: nearly all actives have a fitted effect of over 45% in size
Summary of the method: as §3

[13] = A CellTox Green Cytotoxicity Assay to monitor cytotoxicity in HepG2 cells - 16 hour (AID 1224876); further: nearly all actives have a fitted effect of over 45% in size
Summary of the method: (§6)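 HepG2 cells, 600/well, preincubated 5 h with CellTox Green dye, then exposed to Tox21 compounds in DMSO at 37 C for up to 40 h. Dead-cell DNA fluorescence read at the indicated time point.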

[14] = qHTS RealTime-Glo MT Cell Viability Assay in HepG2 cells - 32 hour (AID 1224877); further: nearly all actives have a fitted effect of over 55% in size
Summary of the method: as §1

[15] = A CellTox Green Cytotoxicity Assay to monitor cytotoxicity in HepG2 cells - 24 hour (AID 1224878); further: nearly all actives have a fitted effect of over 45% in size
Summary of the method: as §6

[16] = A CellTox Green Cytotoxicity Assay to monitor cytotoxicity in HepG2 cells - 40 hour (AID 1224879); further: nearly all actives have a fitted effect of over 40% in size
Summary of the method: as §6

[17] = qHTS RealTime-Glo MT Cell Viability Assay in HEK293 cells - 0 hour (AID 1224880); further: nearly all actives have a fitted effect of over 45% in size; further: potency means the concentration at half of the fitted maximal effect
Summary of the method: as §5

[18] = A CellTox Green Cytotoxicity Assay to monitor cytotoxicity in HEK293 cells - 32 hour (AID 1224881); further: nearly all actives have a fitted effect of over 40% in size
Summary of the method: as §3

[19] = qHTS assay to identify small molecule antagonists of the estrogen related receptor (ERR) signaling pathway from Tox21 library (AID 1224848); further: nearly all actives have a fitted effect of over 50% in size
Summary of the method: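 Antagonist-mode screen of the Tox21 10K library in an NTP-provided ERR reporter cell line; 18 h compound exposure at 37 C, luminescence measured with ONE-Glo.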

[20] = qHTS assay to identify small molecule agonists of the estrogen related receptor (ERR) signaling pathway from Tox21 library (AID 1224849; calls by dose curve; further: nearly all actives have a fitted effect of over 15% in size); details: ERR reporter cell line, ONE-Glo luciferase, 18 h; at 92.4 µM (top of the series) unless noted
Summary of the method: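 ERR reporter cells (NTP line) pre-incubated 6 hours at 37 C, then exposed to compounds for 18 hours at 37 C. ONE-Glo luciferase luminescence was read after 30 minutes at room temperature.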
On the % scale 0 is the no-effect control and ±100 the full control effect.

O=C(O)c1ccco1
inactive: Potency [1] | Potency [2] | Potency [3] | Potency [4] | Potency [5] | Potency [6] | Potency [7] | Potency [8] | Potency [9] | Potency [10] | max response [11] 9.61% | Potency [12] | Potency [13] | Potency [14] | Potency [15] | Potency [16] | Potency [17] | Potency [18]

CCCCCCCCCCCc1ccccc1
inactive: Potency [1] | Potency [2] | Potency [3] | Potency [4] | Potency [5] | Potency [6] | Potency [7] | Potency [8] | Potency [9] | Potency [10] | max response [11] -1.2% | Potency [12] | Potency [13] | Potency [14] | Potency [15] | Potency [16] | Potency [17] | Potency [18]

CCCCC(CC)COC(=O)CCCCCCCCC(=O)OCC(CC)CCCC (stereo not drawn)
inactive: Potency [1] | Potency [2] | Potency [3] | Potency [19] | activity change, positive = activation [20] 1.57% | Potency [5] | Potency [6] | Potency [7] | Potency [8] | Potency [9] | Potency [10] | max response [11] 1.51% | Potency [12] | Potency [13] | Potency [14] | Potency [15] | Potency [16] | Potency [17] | Potency [18]

OCCNCc1ccccc1
inactive: Potency [1] | Potency [2] | Potency [3] | Potency [4] | Potency [5] | Potency [6] | Potency [7] | Potency [8] | Potency [9] | Potency [10] | max response [11] -10.3% | Potency [12] | Potency [13] | Potency [14] | Potency [15] | Potency [16] | Potency [17] | Potency [18]

O=C(O)C(S)C(S)C(=O)O (stereo not drawn)
inactive: Potency [1] | Potency [2] | Potency [3] | Potency [4] | Potency [5] | Potency [6] | Potency [7] | Potency [8] | Potency [9] | Potency [10] | max response [11] 3.09% | Potency [12] | Potency [13] | Potency [14] | Potency [15] | Potency [16] | Potency [17] | Potency [18]

CC(C)O.CC(C)O.CCOC(=O)/C=C(\C)O.CCOC(=O)/C=C(\C)O.[Ti]
inactive: Potency [1] | Potency [2] | Potency [3] | Potency [4] | Potency [5] | Potency [6] | Potency [7] | Potency [8] | Potency [9] | Potency [10] | max response [11] -0.8% | Potency [12] | Potency [13] | Potency [14] | Potency [15] | Potency [16] | Potency [17] | Potency [18]

O=CC1CC=CCC1 (stereo not drawn)
inactive: Potency [1] | Potency [2] | Potency [3] | Potency [4] | Potency [5] | Potency [6] | Potency [7] | Potency [8] | Potency [9] | Potency [10] | max response [11] 10.8% | Potency [13] | Potency [14] | Potency [15] | Potency [16] | Potency [17] | Potency [18]

CCOC(=O)c1cccnc1
inactive: Potency [1] | Potency [2] | Potency [3] | Potency [4] | Potency [5] | Potency [6] | Potency [7] | Potency [8] | Potency [9] | Potency [10] | max response [11] 1.88% | Potency [13] | Potency [14] | Potency [15] | Potency [16] | Potency [17] | Potency [18]

O=C1c2ccccc2S(=O)(=O)N1CCCCN1CCN(c2ncccn2)CC1
inactive: Potency [1] | Potency [2] | Potency [3] | Potency [4] | Potency [5] | Potency [6] | Potency [7] | Potency [8] | Potency [9] | Potency [10] | max response [11] -0.801% | Potency [12] | Potency [14] | Potency [15] | Potency [16] | Potency [17] | Potency [18]

NCc1ccccc1Sc1ccccc1CO
inactive: Potency [1] | Potency [2] | Potency [3] | Potency [4] | Potency [5] | Potency [6] | Potency [7] | Potency [8] | Potency [9] | Potency [10] | max response [11] -17% | Potency [12] | Potency [14] | Potency [15] | Potency [16] | Potency [17] | Potency [18]

C[C@@H]1C[C@H]2[C@@H]3CCC4=CC(=O)C=C[C@]4(C)[C@@]3(F)[C@@H](O)C[C@]2(C)[C@@]1(O)C(=O)COC(=O)c1ccncc1
active: Potency [17] 3.01 µM
inactive: Potency [1] | Potency [2] | Potency [3] | Potency [4] | Potency [5] | Potency [6] | Potency [7] | Potency [8] | Potency [9] | Potency [10] | max response [11] -17.8% | Potency [13] | Potency [14] | Potency [15] | Potency [16] | Potency [18]

CC(C)(C)OCC1CO1 (stereo not drawn)
inactive: Potency [1] | Potency [2] | Potency [3] | Potency [4] | Potency [5] | Potency [6] | Potency [7] | Potency [8] | Potency [9] | Potency [10] | max response [11] -2.11% | Potency [14] | Potency [15] | Potency [16] | Potency [17] | Potency [18]

CCO[C@H](Cc1ccc(OCCc2ccc(OS(C)(=O)=O)cc2)cc1)C(=O)O
inactive: Potency [1] | Potency [2] | Potency [3] | Potency [4] | Potency [5] | Potency [6] | Potency [7] | Potency [8] | Potency [9] | Potency [10] | max response [11] 10.3% | Potency [13] | Potency [14] | Potency [15] | Potency [17] | Potency [18]

Nc1ccc(S(=O)(=O)Nc2ccccc2)cc1
inactive: Potency [1] | Potency [2] | Potency [3] | Potency [4] | Potency [5] | Potency [6] | Potency [7] | Potency [8] | Potency [9] | Potency [10] | max response [11] 0.381% | Potency [12] | Potency [14] | Potency [15] | Potency [16] | Potency [17] | Potency [18]
